# MARV entry inh – blocks Marburg virus binding to or entry into cells; Marburg virus pseudotyped entry inhibition, cell reporter; Potency, µM (top dose mostly 37.8 µM), without a hit: at the highest dose activity change, negative = inhibition, actives largely listed as inhibitors; 300,000 compounds, 1.8% hits; AID 540276; calls by dose curve; tested in HEK293 cells; also: potency is read from the fitted curve at half-maximal effect; % is scaled to controls: 0 for no effect and ±100 for the full control effect
# HCV inhibitor – inhibitors of hepatitis C virus infection. Huh7.5.1 HCVcc-Cre infection, luciferase reporter, 44 h. Potency, µM (highest dose often 41.8 µM), for the others: at the top dose activity change, negative = inhibition, most hits filed as inhibitors. 340,000 compounds, 3.4% hits; active = well fitted inhibition curve with a large enough effect; inconclusive = small, poorly fitted or top-dose-only effect, or another doubt; inactive = no such curve, though single readings can be large or run the other way; also: potency is read from the fitted curve at half-maximal effect; % is scaled to controls: 0 for no effect and ±100 for the full control effect
#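 Infectious HCVcc-Cre (~0.5 moi) was added to cells just after compound, with cells seeded 4 h earlier at 1,000 per well. Luciferase activity after 44 h culture reported infection; substrate was incubated 15 min at room temperature before reading.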
# LASV entry inh – Lassa virus entry inhibition. Lassa virus pseudotype entry inhibition, cell reporter. Potency, µM (doses to about 37.9 µM), without a hit: top-dose activity change, negative = inhibition, usual class: inhibitors. 300,000 compounds, 1.2% hits. AID 540256; calls by dose curve; tested in HEK293 cells; also: potency is read from the fitted curve at half-maximal effect; % is scaled to controls: 0 for no effect and ±100 for the full control effect; nearly all actives have a fitted effect of over 50% in size
# FMDV antiviral – antivirals against foot and mouth disease virus; FMDV antiviral cell-based qHTS; 410,000 compounds, 1.2% hits; Potency, µM (highest dose often 57.9 µM), without a hit: at the top dose activity change, negative = inhibition, usual class: inhibitors; calls by dose curve; tested in HEK293T cells; also: read-out not given here; potency is read from the fitted curve at half-maximal effect; % is scaled to controls: 0 for no effect and ±100 for the full control effect; nearly all actives have a fitted effect of over 45% in size
# HCMV antiviral – blocks human cytomegalovirus replication | HFF cells, HCMV-luciferase reporter, 72 h; hits give low values | activity change, negative = inhibition, % at 57.5 µM | 410,000 compounds, 4.5% hits | AID 1259415; in the data active = activity change below about -60%; inconclusive = no clear call, values can overlap the other calls; inactive = above about -39%; also: % is scaled to controls: 0 for no effect and ±100 for the full control effect
#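 Compounds were evaluated in HFFs infected with an HCMV luciferase reporter virus (MOI 1 PFU/cell). Luciferase in lysates collected 72 h post infection served as the replication measure.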
# SARS PLpro yeast – blocks SARS-CoV papain-like protease in a yeast assay. Potency, µM (doses to about 32.9 µM), inactives show at the top dose activity, positive = growth rescue, most hits filed as activators. S. cerevisiae expressing SARS-CoV PLpro, growth rescue. 330,000 compounds, 0.19% hits. AID 485353; calls by dose curve; also: potency is read from the fitted curve at half-maximal effect; 0% is about no effect; nearly all actives have a fitted effect of over 55% in size
# * hit, by the source's call; ? = inconclusive; . = no result given; [ ] = remark or other dose. This is a sample that favours compounds with a hit; in the whole collection about 8% have one here.
SMILES,MARV entry inh,HCV inhibitor,LASV entry inh,FMDV antiviral,HCMV antiviral,SARS PLpro yeast
CC(C)Oc1ccc(C(=O)Nc2nc3c(s2)CC(C(C)(C)C)CC3)cc1 (stereo unspecified),10%[46.1 µM],.,13%[46.1 µM],?,?,.
O=C1c2cccc(OCc3ccc(F)cc3)c2CCN1Cc1ccc(F)cc1,?,6.3µM*,?,?,-82*,-25%
Cc1cn2c(nc1=O)OC1C(O)C(COC(=O)c3ccccc3)OC12 (stereo unspecified),9%,-2%,20%,.,-2,2%
O=C(Nc1cnc(N2CCN(c3ccccc3)CC2)c(C(=O)O)c1)c1cccs1,.,.,14%[46.1 µM],-13%,17,.
Cc1ccccc1C(=O)N1CCc2c(cnc(C)c2CNC(=O)CN2CCCCC2)C1,.,.,.,-20%,.,.
COc1ccc(-c2sc3cc(OC)c(OC)cc3c2C#CC2(O)CCCCC2)cc1,.,16µM*,.,-21%,9,-6%
COc1ccc(-c2oc3ncn4nc(COc5ccc(C)cc5)nc4c3c2-c2ccc(OC)cc2)cc1,.,.,-8%[46.1 µM],-14%,15,.
COCCNc1nc(-c2ccc(OC)cc2)c(-c2ccc(OC)cc2)s1,?,?,-28%,-22%,-69*,-1%
CC(C)=CCN1CCNC(=O)C1CC(=O)NCc1nc(C)c(C)s1 (stereo unspecified),-1%[46.1 µM],9%,-12%[46.1 µM],20%,-26,1%
NS(=O)(=O)c1ccc(NC(=O)CN2CCN(Cc3ccccc3)CC2)cc1,11%,20%,-1%,-5%,34,1%
CN(C(=O)CSc1nc2ccccc2n1Cc1cccc(C(F)(F)F)c1)c1ccccc1,.,.,?,?,-12,.
CN(C)C(=O)/C=C\c1cn(-c2ccccc2)nc1-c1ccc2c(c1)OCCO2,?,-28%,?,-6%,-85*,-1%
Cc1ccccc1CSc1nc2cccnc2n1Cc1ccc(C(=O)NC2CC2)cc1,.,.,?,26%,-3,.
COc1cccc(Cn2c(=O)oc3ccccc32)c1,?,10%,?,26%,34,-3%
NC(=O)c1ccccc1OCC(=O)N1CCC(Cc2ccccc2)CC1,.,8.9µM*,.,32µM*,-68*,-13%
Cc1ccc(CNc2nc(NCC3CC3)nc3ccsc23)c(C)c1,.,.,.,?,-77*,.
COC(=O)c1cc(COC(=O)c2ccc(OC)c(S(=O)(=O)N3CCCC3)c2)oc1C,?,16µM*,3%,-7%,-20,4%
Cn1nnnc1Sc1ncnc2scc(-c3ccccc3Br)c12,.,.,.,?,-93*,1%
C=CCN(c1ccc(C(=O)Nc2ccc(C)c(C)c2)cc1)S(C)(=O)=O,?,?,4%,?,-69*,1%
Cc1nc2ccc(F)cc2cc1C(=O)NCc1ccco1,17%,-2%,5%,-24%,13,2%
CCOc1cc(C=O)c(Br)cc1OC1CCCC1,0%,-26%,?,-30%,-62*,1%
COCc1ccc(C(=O)N2CCCC(CCC(=O)NCc3ccccc3F)C2)o1 (stereo unspecified),5.6µM*,1%,2%,38%,-19,-1%
Cc1nn(-c2ccccc2)c(N)c1N=Nc1cccc(S(=O)(=O)N2CCOCC2)c1,?,22µM*,?,-18%,-68*,-4%
Cc1oc(-c2cccs2)nc1CSCC(=O)NC1CC1,20%[46.1 µM],19%,0%,-13%,-2,4%
CCOc1cc(OCC)cc(C(=O)Nc2cccc(-c3nc4ccccc4[nH]3)c2)c1,.,.,?,?,-98*,.
SMILES,MARV entry inh,HCV inhibitor,LASV entry inh,FMDV antiviral,HCMV antiviral,SARS PLpro yeast
COc1ccc(C(=O)OC(C(=O)c2ccccc2)c2ccccc2)cc1 (stereo unspecified),-29%[46.1 µM],-17%,-10%,-17%,-21,7%
CCOc1ccc(NC(=O)C2CCCN(c3nc(C)cc(C)n3)C2)cc1 (stereo unspecified),?,-14%,-5%[46.1 µM],-5%,-27,0%
COc1cc(C(=O)ON=C2C=C(C)C(=O)C(C)=C2)cc(OC)c1OC,-25%,17%,0%,-16%,-62*,-11%
O=[N+]([O-])c1cccc2nc(-c3ccccc3)c(-c3ccccc3)nc12,-4%,-9%,-28%,?,-101*,-1%
CC(=O)CSc1nnc2c3ccccc3nc(C(C)(C)C)n12,.,-10%,.,-18%,?,-5%
O=C(COC(=O)c1cc([N+](=O)[O-])ccc1NCCO)Nc1ccc2c(c1)OCO2,?,11µM*,-28%,?,-9,0%
CC(=O)c1c(C)[nH]c(C(=O)CSc2nnc(-c3ccccc3)n2Cc2ccc3c(c2)OCO3)c1C,?,?,-21%,-23%,2,-1%
CC(C)NC(=O)NC(=O)COC(=O)c1c2c(nc3ccccc13)CCC2,?,4.5µM*,.,11µM*,?,0%
O=C(NCC(c1cccs1)N1CCOCC1)c1cn(-c2ccccc2)nc1-c1ccccc1 (stereo unspecified),13µM*,?,0%,28%,-9,2%
COc1cccc(OC)c1C(=O)Nc1ccc2c(c1)N(S(=O)(=O)c1cccs1)CCC2,.,-21%,.,13%,-36,3%
Cc1nnc2c3ccccc3c(-c3ccccc3)nn12,?,-2%,?,.,-66*,.
CCN(CC)C(=S)NC(=O)Cc1ccccc1,1%[46.1 µM],22%,0%[46.1 µM],41%,-20,-1%
CC(=O)N1c2ccc(S(=O)(=O)N3CCC(C(=O)Nc4cccc(C(F)(F)F)c4)CC3)cc2CC1C (stereo unspecified),.,2.5µM*,.,?,-89*,-4%
Cc1cc(C)n(/C(=C\N(C)C)C(=O)c2ccc(Cl)cc2)n1,-2%[46.1 µM],13%,14%[46.1 µM],11%,-61*,4%
CCOC(=O)c1c(C)sc(-c2c(-c3ccc4c(c3)OCCO4)[nH]c3c2c(=O)[nH]c(=O)n3C)c1O,-30%[46.1 µM],.,?,2%,62,.
CN(C)/N=N/c1nc[nH]c1C(N)=O,.,.,.,25%,.,.
CCCCC/C=C\C/C=C\CCCCCCCC(N)=O,.,.,.,-13%[6.7 µM],.,.
CCn1c(N2CCN(Cc3ccc([N+](=O)[O-])cc3)CC2)nc2ccccc21,.,-9%,.,?,-6,1%
Cc1cc(=O)n2c(C(=O)Nc3ccc(C(=O)OC(C)C)cc3)c(C(=O)Nc3ccccc3)sc2n1,?,-29%,23µM*,-9%,-67*,-4%
COc1ccccc1N/N=C/c1ccc2c(c1)OCO2,-16%,2%,20%,41%,-71*,-1%
COc1ccc(OC)c(N2C(=O)CC(Cc3cc(C)cc(C)c3)C2=O)c1 (stereo unspecified),-2%,3.5µM*,7%,?,23,0%
O=C(Nc1nc(-c2ccc(S(=O)(=O)N3CCCC3)cc2)cs1)C1COc2ccccc2O1 (stereo unspecified),?,2.2µM*,?,?,?,3%
CCn1c(SCc2ccc(C(=O)Nc3cc(C)cc(C)c3)cc2)nnc1-c1ccncc1,?,11µM*,-23%,18µM*,-62*,0%

# Source: PubChem BioAssay
